Bioassay records from PubChem BioAssay.
This is a sample that favours compounds with a hit; in the whole collection about 10% have one here.
SW480 rerep = inducers of DNA re-replication in SW480 colon cancer cells | SW480 DNA re-replication, Hoechst DNA content imaging, 48 h | Potency, µM (doses to about 46.1 µM), most hits filed as activators | 1.8% of 340,000 active | AID 624297; note: nearly all actives have a fitted effect of over 55% in size
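Image-based read-out: total Hoechst fluorescence of nuclei (405 nm excitation, 500-530 nm emission), with hits raising the fraction of high-intensity nuclei. SW480 colon cells incubated 48 hr with compounds at 37 C.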
Gal4-VP16 FLuc = counter-screen for ROR gamma inhibitors: Gal4-VP16 reporter. Potency, µM (series often up to 53.6 µM), most hits filed as inhibitors. Drosophila S2 Gal4-VP16 UAS-luciferase, luminescence, 20 h. 3.5% of 310,000 active. AID 2546;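 note: Gal4-VP16 expression switched on by copper sulfate through the metallothionein promoter; nearly all actives have a fitted effect of over 50% in size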
MCF10A rerep = inducers of DNA re-replication in MCF 10A breast cells | 2.9% of 350,000 active | AID 624296 | Potency, µM (highest dose often 46.1 µM), most hits filed as activators | MCF 10A DNA re-replication, Hoechst nuclear intensity, 48 h; note: nearly all actives have a fitted effect of over 50% in size
RORgamma inh = inhibitors of mouse ROR gamma transcriptional activity | P51450 | Drosophila S2 Gal4-RORgamma UAS-luciferase reporter, 20 h | Potency, µM (highest dose often 53.6 µM), most hits filed as inhibitors | 5.4% of 310,000 active | AID 2551; note: nearly all actives have a fitted effect of over 60% in size
Target sequence (P51450 whole entry, looked up, the tested form may be a part): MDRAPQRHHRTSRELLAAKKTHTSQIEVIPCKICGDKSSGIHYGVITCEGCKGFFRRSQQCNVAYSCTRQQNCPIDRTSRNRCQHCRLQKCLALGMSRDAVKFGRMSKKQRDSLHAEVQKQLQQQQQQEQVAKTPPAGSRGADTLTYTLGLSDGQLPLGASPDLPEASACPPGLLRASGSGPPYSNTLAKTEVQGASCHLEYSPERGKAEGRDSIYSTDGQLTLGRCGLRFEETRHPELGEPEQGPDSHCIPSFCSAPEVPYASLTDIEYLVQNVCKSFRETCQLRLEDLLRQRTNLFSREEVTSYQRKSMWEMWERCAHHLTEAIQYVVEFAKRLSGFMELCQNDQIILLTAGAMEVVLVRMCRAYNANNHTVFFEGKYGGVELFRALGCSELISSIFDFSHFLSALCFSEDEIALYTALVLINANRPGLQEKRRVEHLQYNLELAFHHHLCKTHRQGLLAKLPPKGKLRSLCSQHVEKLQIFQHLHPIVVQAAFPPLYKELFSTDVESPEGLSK
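A Gal4/UAS one-hybrid system in insect cells: metallothionein-promoter Gal4–ROR gamma fusion plus Photinus luciferase reporter. Copper sulfate 700 uM final, 20 hr ambient incubation, luminescent detection after 10 min with reagent.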
ELG1 DNA repair = inhibitors of ELG1-dependent DNA repair in HEK293T cells. HEK293T ELG1-luciferase reporter, luminescence, 16 h; DNA damage induced by 5-fluorouridine. Potency, µM (doses to about 46.1 µM), most hits filed as inhibitors. 2.3% of 330,000 active; note: nearly all actives have a fitted effect of over 55% in size
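HEK293T cells expressing luciferase-tagged ELG1 (2,000/well) received 5-Fluorouridine plus compound or DMSO for 16 hr at 37 °C. Luciferase was read by ONE-Glo luminescence after 30 min at room temperature.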
Of the large screens only hits and unclear results are named; the others gave an inactive call. Calls come from the whole dose curve; as a rule, active = well fitted curve in the direction sought with a large enough effect; inconclusive = small, poorly fitted or top-dose-only effect, or another doubt; inactive = no such curve, though single readings can be large; an effect the other way counts as inactive or inconclusive.

CCCCC(NC(=O)Cc1c(C)c2cc3c(-c4ccccc4)coc3c(C)c2oc1=O)C(=O)O (stereo unspecified)	MCF10A rerep 20.6µM
CN1CCN(Cc2nc3ccccc3c(=O)n2Cc2nc(-c3ccc4ccccc4c3)cs2)CC1	SW480 rerep 12µM, Gal4-VP16 FLuc inconclusive, MCF10A rerep inconclusive, RORgamma inh inconclusive, ELG1 DNA repair 13µM
CN(C)c1ccc(C(=S)N2CCNCC2)cc1	none
CC1(CC(=O)N/N=C/c2cc([N+](=O)[O-])c(O)cc2O)OCCO1	SW480 rerep inconclusive, Gal4-VP16 FLuc inconclusive, RORgamma inh 5.6µM, ELG1 DNA repair inconclusive
CN1CCC(=C2c3ccccc3C=Cc3ccccc32)CC1	SW480 rerep inconclusive, MCF10A rerep inconclusive, RORgamma inh inconclusive
CN(C(=O)c1ccc2c(c1)SC1=NS(=O)(=O)CCN12)C(c1ccccc1)c1ccccc1	ELG1 DNA repair 25.9µM (no result: SW480 rerep)
CNC(=S)N(Cc1ccc(OC)cc1)Cc1cc2cccc(C)c2[nH]c1=O	SW480 rerep inconclusive, MCF10A rerep inconclusive, ELG1 DNA repair inconclusive
Cc1ccc2c(Cl)c(C)c(N3CCCC3)nc2n1	Gal4-VP16 FLuc 11.2µM, MCF10A rerep inconclusive, RORgamma inh 2.82µM
COc1nc2ccccc2nc1OC	none
O=c1c2c(nc3n1CCS3)c1cc(F)ccc1n2Cc1cc(=O)n2cc(Cl)ccc2n1	none
O=C(N/N=C\c1cn(-c2ccccc2)nc1-c1ccccc1)c1ccc(Br)o1	SW480 rerep inconclusive, Gal4-VP16 FLuc 4µM, MCF10A rerep inconclusive, RORgamma inh 1.4µM, ELG1 DNA repair inconclusive
CC(C)c1nc(CNC(=O)C2CCC(=O)N(Cc3ccc(Cl)cc3)C2)no1 (stereo unspecified)	none
COc1ccc(-c2csc3ncnc(N4CCN(C(=O)c5ccco5)CC4)c23)cc1	ELG1 DNA repair 7.3µM (no result: Gal4-VP16 FLuc, RORgamma inh)
COc1cccc(NC(=S)N2CCCC2)c1	ELG1 DNA repair inconclusive
Cc1ccccc1S(=O)Cc1ccc(C(=O)N2CCN(C(=O)c3ccco3)CC2)o1 (stereo unspecified)	none
COc1cc(C(=O)N2CCN(c3cc(Cl)ccc3Cl)CC2)cc(OC)c1OC	SW480 rerep 1.2µM, MCF10A rerep inconclusive
CCOc1ccc(C(=O)NC(C(=O)NCC2CCCO2)C(C)C)cc1 (stereo unspecified)	ELG1 DNA repair 23.1µM
O=C(Nc1nc2ccccc2s1)C1c2ccccc2Oc2ccccc21	SW480 rerep inconclusive, Gal4-VP16 FLuc inconclusive, MCF10A rerep inconclusive, RORgamma inh 11µM
CC(C)(C)c1ccc(-c2csc(NNC3=NCCCCC3)n2)cc1	SW480 rerep inconclusive, Gal4-VP16 FLuc inconclusive, MCF10A rerep inconclusive, RORgamma inh 12.6µM
CCCc1nc2nc(C)c(NS(=O)(=O)c3ccc(CC(C)C)cc3)c(=O)n2[nH]1	SW480 rerep inconclusive
OCC[C@@H]1C[C@@H](O)[C@H](O)[C@]2(CCCO2)O1	none (no result: Gal4-VP16 FLuc, RORgamma inh, ELG1 DNA repair)
O=C(NC(C(=O)N/N=C/c1ccccn1)c1n[nH]c(=O)c2ccccc12)c1ccccc1 (stereo unspecified)	MCF10A rerep inconclusive
O=C(O)CCC(=O)c1ccc2ccc3cccc4ccc1c2c34	Gal4-VP16 FLuc 10µM, RORgamma inh 11µM (no result: SW480 rerep, MCF10A rerep)
CCNC(=O)/C(C#N)=C/c1c(N2CCN(c3ccc(OC)cc3)CC2)nc2c(C)cccn2c1=O	SW480 rerep inconclusive, ELG1 DNA repair 23µM
Cc1ccc(N(CC(=O)NC2CCCC2)C(=O)CCC(=O)Nc2nccs2)cc1C	none
OC[C@@H]1[C@@H](c2ccc(Cl)cc2)C(c2cccc(Cl)c2)=NN1c1ccccc1	SW480 rerep 2.3µM, Gal4-VP16 FLuc inconclusive, MCF10A rerep inconclusive
O=C1CCCc2c1sc1nc3n(c(=O)c21)CCCCC3	RORgamma inh inconclusive, ELG1 DNA repair inconclusive
O=C(O)C(=O)/C(=C\c1ccccc1)c1ccc2ccccc2n1	ELG1 DNA repair inconclusive
CCCN(CC(=O)Nc1ccccc1OC)C(=O)CCCN1C(=O)c2ccccc2C1=O	none (no result: Gal4-VP16 FLuc, RORgamma inh)
Cc1nc2ccc(S(=O)(=O)NCC(=O)N(C)Cc3ccccc3)cc2s1	ELG1 DNA repair inconclusive
CCCCNC(=S)NNC(=O)c1nn(C)cc1Cl	RORgamma inh 14µM
COc1cccc(Oc2ccc3nnc(C(F)(F)F)n3n2)c1	none
Oc1c(C(Nc2nc3ccccc3s2)c2ccco2)ccc2cccnc12 (stereo unspecified)	SW480 rerep inconclusive, Gal4-VP16 FLuc 5.6µM, MCF10A rerep inconclusive, RORgamma inh 2.5µM, ELG1 DNA repair inconclusive
CCOC(=O)c1ccc(NC(=O)Cn2nc(C)c3ccccc3c2=O)cc1	SW480 rerep inconclusive
c1ccc(C2OC3c4cccc5cccc(c45)C3N2c2ccccc2)cc1 (stereo unspecified)	SW480 rerep inconclusive, MCF10A rerep 18.4µM
CCN(CC)C(=O)CSc1nc2c(sc(=S)n2-c2ccccc2)c(=O)[nH]1	MCF10A rerep 0.651µM
CCC(NC(=S)NCc1ccc(F)cc1)c1ccc(C)cc1 (stereo unspecified)	SW480 rerep inconclusive, Gal4-VP16 FLuc 3.16µM, RORgamma inh 2.82µM
CC[C@]12C(=O)N(C)C[C@H]([C@@H]3C(=O)N(C)C(=O)[C@@H]31)N2C(=O)c1ccc(Cl)c(Cl)c1	none (no result: Gal4-VP16 FLuc, RORgamma inh, ELG1 DNA repair)
CC(C)Cc1ccc(CN2CCCC(NC(=O)CCN3CCOCC3)C2)cc1 (stereo unspecified)	none
Cc1c(NC(=O)C(C)N2C(=O)C3CCCCC3C2=O)c(=O)n(-c2ccccc2)n1C (stereo unspecified)	none
COc1ccc(C(=O)Nc2nc3ccc(OC)cc3s2)cc1	SW480 rerep inconclusive, Gal4-VP16 FLuc 4.47µM, MCF10A rerep inconclusive, RORgamma inh 1.41µM, ELG1 DNA repair inconclusive
Cc1[nH]nc(-c2ccc(OCc3cnn(-c4ccccc4)c3)cc2O)c1Oc1ccccc1F	Gal4-VP16 FLuc 10µM, RORgamma inh 6.31µM
O=C(Nc1ccc(-n2cccn2)cc1)C1CCCCN1Cc1cccc2c1OCO2 (stereo unspecified)	SW480 rerep inconclusive, MCF10A rerep 3.66µM, ELG1 DNA repair 8.2µM
CCCC(=O)N1CCN(c2ccc(NC(=S)NC(=O)c3cccc(C)c3)cc2)CC1	Gal4-VP16 FLuc inconclusive, RORgamma inh inconclusive, ELG1 DNA repair 16.4µM
O=C(COC(=O)c1cc(S(=O)(=O)N2CCCCC2)ccc1N1CCOCC1)c1ccc(F)cc1	ELG1 DNA repair 10µM (no result: Gal4-VP16 FLuc, RORgamma inh)
Cc1cccc(OCc2ccccc2)n1	none (no result: Gal4-VP16 FLuc, RORgamma inh, ELG1 DNA repair)
COc1ccccc1N1CCN(c2ncc(C(=O)N3CCN(c4cccc(Cl)c4)CC3)c3ccccc23)CC1	SW480 rerep inconclusive, ELG1 DNA repair 5.2µM
COCCNC(=S)N1CCN(c2nc(-c3cccc(OC)c3)cs2)CC1	none
Cn1cccc1/C=N/NC(=O)Cn1cnc2ccccc21	Gal4-VP16 FLuc inconclusive, RORgamma inh 8.9µM
Cc1cccc2sc(NC(=O)C3CSC4(C)CCC(=O)N34)nc12 (stereo unspecified)	SW480 rerep inconclusive, MCF10A rerep inconclusive
Cc1ccc(CN2CC(C(=O)N(CC(C)C)c3c(N)n(Cc4ccccc4)c(=O)[nH]c3=O)CC2=O)cc1 (stereo unspecified)	none (no result: Gal4-VP16 FLuc, RORgamma inh, ELG1 DNA repair)
O=C(Nc1ccc(Br)cn1)c1ccc(COc2c(F)c(F)cc(F)c2F)o1	none (no result: Gal4-VP16 FLuc, RORgamma inh)
O=C(NNC(=S)NC(=O)c1cccs1)c1ccc(NC(=O)c2ccccc2)cc1	SW480 rerep inconclusive, Gal4-VP16 FLuc 6.3µM, MCF10A rerep inconclusive, RORgamma inh 4.5µM
